TDP1 cell noCPT – qHTS for Inhibitors of human tyrosyl-DNA phosphodiesterase 1 (TDP1): qHTS in cells in absence of CPT; AID 686978, 2013; hit rate 15% among 420,000; DT40 Tdp1-/- hTDP1 cells, no CPT, ATP luminescence, 48 h; Potency, µM (doses to about 46.2 µM), for the others: at the top dose activity change, negative = growth inhibition, usual class: inhibitors; also: nearly all actives have a fitted effect of over 55% in size
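Growth kinetics read by CellTiter-Glo luminescence after ≥48 hr at 37 °C. Cells: DT40 Tdp1-/- stably carrying human TDP1, 400 per well, compound exposure in the absence of CPT (DMSO vehicle).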
Gal4-VP16 FLuc – inhibits Gal4-VP16 luciferase reporter, ROR gamma counter-screen | Drosophila S2 Gal4-VP16 UAS-luciferase, luminescence, 20 h | Potency, µM (titrated, usually from 53.6 µM), inactives show at the highest dose activity, negative = inhibition, hits mostly inhibitors | hit rate 3.5% among 310,000 | AID 2546;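 also: Gal4-VP16 expression switched on by copper sulfate through the metallothionein promoter; nearly all actives have a fitted effect of over 50% in size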
TDP1 cell CPT – growth inhibition of DT40 Tdp1-/-;hTDP1 cells with camptothecin (screen for TDP1 inhibitors) | chicken DT40 Tdp1-/-;hTDP1 cells + 20 nM CPT, ATP luminescence, 48 h | Potency, µM (top dose mostly 46.2 µM), for the others: top-dose activity change, negative = growth inhibition, actives largely listed as inhibitors | hit rate 12% among 420,000; also: nearly all actives have a fitted effect of over 55% in size
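Cell growth measured by CellTiter-Glo luminescence after a minimum 48 h, 37 C compound exposure with 20 nM CPT in Tdp1-knockout DT40 cells stably expressing hTDP1, seeded 400/well; qHTS titration format.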
RORg inh – ROR gamma (mouse) transcription inhibition. P51450. Drosophila S2 Gal4-RORgamma UAS-luciferase reporter, 20 h. Potency, µM (doses to about 53.6 µM), for the others: top-dose activity change, negative = inhibition, most hits filed as inhibitors. hit rate 5.4% among 310,000; also: nearly all actives have a fitted effect of over 60% in size
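ROR gamma transcriptional activity was tracked as Gal4-UAS luciferase output in stably transfected Drosophila Schneider cells, with compound added 1 hr before 700 uM copper sulfate induction and a 20 hr ambient-temperature incubation.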
TDP1 block – inhibitors of human tyrosyl-DNA phosphodiesterase TDP1; hit rate 0.28% among 350,000; recombinant TDP1, AlphaScreen DNA substrate cleavage; Q9NUW8; Potency, µM (series often up to 130 µM), for inactives: at the highest dose activity change, negative = inhibition, actives largely listed as inhibitors; also: nearly all actives have a fitted effect of over 40% in size
Target sequence (Q9NUW8 whole entry, looked up): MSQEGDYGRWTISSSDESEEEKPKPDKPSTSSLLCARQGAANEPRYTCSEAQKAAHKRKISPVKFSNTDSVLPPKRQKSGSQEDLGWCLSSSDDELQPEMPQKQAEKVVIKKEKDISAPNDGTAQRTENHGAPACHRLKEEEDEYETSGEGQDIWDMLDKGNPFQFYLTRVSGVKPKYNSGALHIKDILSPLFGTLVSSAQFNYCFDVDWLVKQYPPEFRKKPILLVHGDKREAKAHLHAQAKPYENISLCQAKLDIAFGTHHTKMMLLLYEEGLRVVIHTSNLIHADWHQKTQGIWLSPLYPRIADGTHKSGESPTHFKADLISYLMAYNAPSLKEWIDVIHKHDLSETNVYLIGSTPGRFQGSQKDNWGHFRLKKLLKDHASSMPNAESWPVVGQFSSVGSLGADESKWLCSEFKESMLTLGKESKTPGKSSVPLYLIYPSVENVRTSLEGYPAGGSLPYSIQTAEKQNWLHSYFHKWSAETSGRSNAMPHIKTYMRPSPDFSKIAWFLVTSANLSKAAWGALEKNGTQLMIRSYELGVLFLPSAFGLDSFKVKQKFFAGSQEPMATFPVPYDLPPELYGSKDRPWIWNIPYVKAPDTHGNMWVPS
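Recombinant human Tdp1 (E. coli-expressed, 1 nM final) preincubated with compounds 15 min at room temperature, then 5'-biotin/3'-phosphotyrosine-FITC DNA substrate (15 nM final) added for 5 min. AlphaScreen beads (10 ug/ml final) added 10 min; cleavage lowers signal.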
Numbers without * were called inactive; ? = inconclusive; . = no result given; ! = not active in a repeat; [ ] = remark or other dose. Sampled rows, rich in hits. Any-hit rate of the full collection: about 19%. Calls follow the shape of the dose curve; as a rule, active = well fitted curve in the direction sought with a large enough effect; inconclusive = small, poorly fitted or top-dose-only effect, or another doubt; inactive = no such curve, though single readings can be large; an effect the other way counts as inactive or inconclusive. % is scaled to controls: 0 for no effect and ±100 for the full control effect; potency is read from the fitted curve at half-maximal effect.

SMILES	TDP1 cell noCPT	Gal4-VP16 FLuc	TDP1 cell CPT	RORg inh	TDP1 block
Cc1sc2ncnc(N3CCC(C(=O)Nc4cc(C(F)(F)F)ccc4OCC(F)(F)F)CC3)c2c1C	18µM*	.	?	.	.
Cc1ccc(CC(=O)N(C)CC(=O)Nc2ccc(N3CCOCC3)cc2)cc1C	-20%	.	13µM*	.	.
Cc1cc(NC(=O)c2ccccc2)nc(C)n1	11%	5%	5%	-1%	0%
Cc1ccc(/C=N/Nc2nc(C(C)(C)C)cs2)o1	?	-3%	-27%	-38%	8%
C/C(=N\Nc1ccc(S(=O)(=O)N2CCCCC2)cn1)c1ccc(O)cc1	15µM*	.	?	.	5%
O=Cc1cn(-c2ccccc2)nc1-c1ccc2c(c1)OCCO2	?	-3%	?	?	3%[56.1 µM]
Cc1cc(Nc2ccc(Br)cc2F)n2nc(C)nc2n1	-11%	7.9µM*	?	3.2µM*	3%
CCCn1c(SCC(=O)Nc2nc3c(s2)CCCC3)nc2c1c(=O)n(C)c(=O)n2C	15µM*	3%	12µM*	21%	7%
CN1CCN(CCCNC(=O)c2ccc3c(c2)N(Cc2ccccc2)CCS3)CC1	?	2%	21µM*	-18%	4%
COc1ccc(-c2cc(C(=O)NN3CCOCC3)c3ccccc3n2)cc1OC	?	.	?	.	1%
Cc1ccc(C)c(CN2C(=O)CSc3ccc(C(=O)NCc4ccccc4)cc32)c1	16µM*	.	10µM*	.	-1%
CCCC1=NCCn2cccc21	-4%	-1%	-9%	-5%	0%
Cc1ccc(CCNC(=O)CN(c2cc(C)cc(C)c2)S(=O)(=O)c2c(C)noc2C)cc1	?	-8%	-22%	-20%	0%
CCn1cc2c(n1)-c1c(oc(C(=O)Nc3ccc(Br)cc3F)c1C)CC2	21µM*	.	?	.	-12%
Oc1ccccc1C1=Nc2nc3ccccc3n2C(c2ccccc2)C1 (configuration not stated)	18µM*	.	21µM*	19%[0.365 µM]	12%
CSc1cccc(-n2cc(-c3ccc4c(c3)OCO4)[nH]c2=O)c1	5.2µM*	0%	4.6µM*	10%	8%
Cc1cc2nccnc2cc1C	-3%	.	0%	.	.
CCc1cccc(NC(=O)COC(=O)/C=C/c2cccs2)c1	-14%	.	-6%	.	-13%
COc1cc(C#Cc2c(-c3ccccc3)n(C)c3ccccc23)cc(OC)c1	?	9%	?	-10%	.
O=C1/C(=C2/NCCN2C2CC(=O)N(c3ccccc3)C2=O)CC/C1=C\c1ccccc1 (configuration not stated)	-3%	12%	2%	1%	-1%
O=C(C[C@@H]1C/C=C\C[C@H](NC(=O)OCC2c3ccccc3-c3ccccc32)C(=O)OC[C@@H]2CCCN2C1=O)N[C@@H](CO)Cc1ccccc1	18µM*	.	18µM*	.	-11%
CCCCN1C=C(C(=O)OC)C(c2ccccc2Cl)C(C(=O)OC)=C1	?	0%	-10%	27%	?
O=Cc1ccccc1OCc1ccc2c(c1)OCO2	2.9µM*	-7%	5.2µM*	-5%	.
CCN(Cc1ccccc1)c1cc2c(c3c1ccn3C)C1CCC2C1 (configuration not stated)	23µM*	.	23µM*	.	.
CCCc1c(-c2cccc(F)c2)ncn1CCc1ccccc1OC	15µM*	.	?	.	.
SMILES	TDP1 cell noCPT	Gal4-VP16 FLuc	TDP1 cell CPT	RORg inh	TDP1 block
CC1CCCC(C(=O)O)N1C(=O)CCS (configuration not stated)	-7%	2%	-20%	-4%	2%
Cc1ccc(-c2nnc3n2N=C(c2ccccc2)CS3)cc1	-15%	0%	-20%	-18%	11%
CCSc1nc(C2CC2)cc(-c2cccs2)c1C#N	?	9%	-27%	21%	.
O=C(OCC#CCSc1nnc(-c2cccc3ccccc23)o1)c1ccccc1F	.	.	.	.	-11%
CC(C)Oc1ccc(CN2CCC2(C)C(=O)NCc2cccc3ccccc23)cc1 (configuration not stated)	15µM*	.	12µM*	.	.
Cc1cc(Cl)c2oc(C(=O)NC3CCC(O)CC3)c(C)c2c1 (configuration not stated)	?	-1%	?	4%[1.91 µM]	.
C[C@@H]1CNCCN1S(=O)(=O)c1cccc2cnccc12	30µM*	25µM*	?	?	5%
COc1cc(C(=O)OCC(=O)c2cc(C)n(C)c2C)cc(OC)c1OC	16µM*	-3%	26µM*	-1%	2%
N#C/C(=C\c1ccc(-c2ccc(C(=O)O)cc2)o1)C(=O)NCC1CCCO1 (configuration not stated)	-27%	17%	0%	15%	56µM*
Cc1cnn2c(C3CC3)ccnc12	-1%	-11%	3%	18%	6%
Cc1csc(NC(=O)CSc2nnc(-c3ccccn3)n2-c2ccc(C)c(C)c2)n1	-17%	2%	-11%	16%	6%
COc1ccc(Cn2c(CCC(=O)Nc3ccc(C)c(C)c3)nc3cccnc32)cc1	21µM*	-10%	13µM*!	-5%	7%
O=S(=O)(c1nccs1)N1CCN(c2nc(-c3cccs3)nc3ccccc23)CC1	11µM*	.	?	.	0%
Cc1cc(C)c(OCC(=O)OCC(=O)NCC2CCCCC2)c(C)c1	-8%	.	1%	.	3%
COc1cc(O)cc(O)c1C(=O)/C=C/c1ccccc1	15µM*	-11%	15µM*	?	6%
CCN(CC)CCNc1ccc(C)c2sc3ccc(O)cc3c(=O)c12	0.15µM*	.	0.16µM*	.	.
CCOc1cc(-c2c(C)c(C)nc(N)c2C#N)ccc1O	-7%	2%	?	-13%	-5%
CCCCCCC(=O)Nc1nc(C)c(-c2csc(Nc3ccccc3OC)n2)s1	21µM*	5%	?	?	9%
